Screening results: PubChem BioAssay, Sanford-Burnham Center for Chemical Genomics
CYP2C19 act = human CYP2C19 activators, primary screen, biochemical, luminescence; AID 1025, 2008; recombinant CYP2C19, luciferin-H EGE luminescence; hits give high values; 0 = fully inhibited enzyme, 1 = untreated enzyme; 96,000 tested, under 10 active; activation factor at 5 µM; Cytochrome P450 2C19 (Homo sapiens), P33261;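 active = activation factor of at least 2 at 5 µM in the primary screen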
Mac1 fbg inh = inhibitors of CD11b/CD18 adhesion to fibrinogen, primary screen, K562 cells, luminescence. Integrin beta-2 (Homo sapiens) + Integrin alpha-M (Homo sapiens), P05107+P11215. ATPlite luminescence; Mn2+ added to activate the integrin. inhibition, % at 10 µM. actives 0.54% (n = 93,000). AID 1497, 2009;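 active = primary inhibition of 50% or more at 10 µM, then 40% or more on retest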
Mac1 fbg enh = enhancers of CD11b/CD18 adhesion to fibrinogen, primary screen, K562 cells, luminescence. activation, % at 10 µM. ATPlite luminescence. actives 0.07% (n = 93,000). AID 1499, 2009. Integrin beta-2 (Homo sapiens) + Integrin alpha-M (Homo sapiens), P05107+P11215;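 active = 10 µM primary screen giving 50% or more activity, confirmed by 40% or more on retest at that dose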
CYP2C9 inh = blockers of cytochrome P450 2C9 activity – biochemical, luminescence, ADME assay, primary screen; P11712; CYP2C9 Supersomes, luciferin-H conversion; inhibition, % at 5 µM; actives 20% (n = 96,000); AID 777, 2007;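 active = blocking of liver enzyme CYP2C9 beyond about 50% at 5 µM, limit read from the data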
Target sequence (P11712 whole entry, looked up): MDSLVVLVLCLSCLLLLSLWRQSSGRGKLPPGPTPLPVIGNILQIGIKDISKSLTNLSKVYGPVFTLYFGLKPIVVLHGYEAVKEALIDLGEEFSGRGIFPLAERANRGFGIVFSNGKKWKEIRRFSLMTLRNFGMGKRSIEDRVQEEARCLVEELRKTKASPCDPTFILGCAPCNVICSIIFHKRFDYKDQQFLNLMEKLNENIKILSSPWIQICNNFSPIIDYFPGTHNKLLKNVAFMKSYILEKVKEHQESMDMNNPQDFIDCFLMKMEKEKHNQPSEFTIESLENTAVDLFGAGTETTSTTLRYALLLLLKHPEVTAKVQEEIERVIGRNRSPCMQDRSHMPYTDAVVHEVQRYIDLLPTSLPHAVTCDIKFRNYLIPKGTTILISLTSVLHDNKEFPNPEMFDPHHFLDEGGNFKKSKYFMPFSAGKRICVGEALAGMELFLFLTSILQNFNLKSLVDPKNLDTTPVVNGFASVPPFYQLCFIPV
CYP2C19 inhib = blockers of cytochrome P450 2C19 activity – biochemical, luminescence, ADME assay, primary screen. CYP2C19 Supersomes, luciferin-H EGE luminescence, 30 min. inhibition, % at 5 µM. actives 21% (n = 96,000);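 active = CYP2C19 inhibition above a set limit at 5 µM in the primary screen, cut at about 50% in these data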
CYP2C9 activ = human CYP2C9 activators, primary screen, biochemical, luminescence. activation factor at 5 µM. actives 1.4% (n = 96,000). Cytochrome P450 2C9 (Homo sapiens), P11712. AID 1024, 2008. recombinant CYP2C9, luciferin-H conversion; hits give high values; factor 1 = untreated enzyme, 0 = blocked;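 active = activation factor of 2 or more for CYP2C9 at a 5 µM dose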
A number is an active result; n = inactive; x = no result given. This is a sample that favours compounds with a hit; in the whole collection about 28% have one here.

SMILES	CYP2C19 act	Mac1 fbg inh	Mac1 fbg enh	CYP2C9 inh	CYP2C19 inhib	CYP2C9 activ
CC(C)(C)c1ccc(S(=O)(=O)NCC(=O)Nc2sc3c(c2C(N)=O)CCCC3)cc1	n	n	n	55	n	n
Cc1ccnc(NC(=O)c2ccc(N3C(=O)CCC3=O)cc2)c1	n	x	x	n	n	n
COc1ccc(S(=O)(=O)Cc2ccc(C(=O)N3CCN(C4CCCCC4)CC3)o2)cc1	n	n	n	66	n	n
CC1=C(C(=O)OC2CCCCCCC2)C(c2ccc(O)cc2)NC(=O)N1 (stereo not drawn)	n	n	n	92.2	81.8	n
COc1cc(CNCC(O)c2ccccc2)ccc1OCc1ccc(Cl)nc1 (stereo not drawn)	n	n	n	n	n	n
CCSc1cc(C)nc2ncnn12	n	n	n	n	n	n
COC(=O)CN(c1cccc(F)c1)S(C)(=O)=O	n	n	n	n	n	n
Cc1cc(C)c(NS(=O)(=O)c2ccc(Cl)c(C(=O)O)c2)c(C)c1	n	n	n	61	n	n
Cc1ccc2[nH]cc(CCNC(=O)c3cccnc3)c2c1	n	n	n	64	88	n
Cc1ccc(C(=O)CSc2nnc(CNc3ccc(C)cc3C)n2Cc2ccco2)cc1	n	n	n	73.1	75.1	n
O=c1cc(/C=C/c2ccccc2)oc2ccccc12	n	n	n	79	62	n
CCOC(=O)C1CCN(Cc2ccccc2C(F)(F)F)CC1	n	n	n	n	n	n
COc1ccc(S(=O)(=O)N(C)CC(=O)Nc2ccc(F)cc2)cc1	n	n	n	n	n	2.2
CC1CCCCN1C(=O)CSc1nnc(CSc2ncccn2)n1C (stereo not drawn)	n	n	n	n	n	n
Cc1ccc(-n2c(C)nnc2SCC(=O)N2CCc3ccccc3C2)cc1	x	n	n	x	x	x
CCOc1ccc(S(=O)(=O)Nc2ccc(S(=O)(=O)N3CCCC3)cc2)cc1	n	n	n	93.5	84.6	n
CCc1nnc(NC(=O)c2ccc(Cl)c(S(=O)(=O)N3CCc4ccccc43)c2)s1	n	86	n	81	75	n
Cn1c(NCc2c[nH]c3ccccc23)nc2ccccc21	n	n	n	n	69.4	n
Cc1ccc(C(C(=O)NC2CCCCC2)N2CCN(C(=O)c3ccco3)CC2)cc1 (stereo not drawn)	n	x	x	n	n	n
Fc1ccc(Oc2nccc(-c3ccc(Cl)cc3)n2)cc1	n	n	n	n	n	n
CC(C)OC(=O)/C(=C\c1ccc2c(c1)c1ccccc1n2C)NC(=O)c1ccccc1	n	x	x	75.7	n	n
COc1cc(NS(=O)(=O)c2ccc3c(c2)n(C)c(=O)n3C)cc(OC)c1	n	n	n	84.4	59.3	n
Cn1cnc2c1c(=O)n(CC(O)CO)c(=O)n2C (stereo not drawn)	n	n	n	n	n	n
Cc1ccc(C)c(NC(=O)C2CC(O)CN2C(=O)OC(C)(C)C)c1 (stereo not drawn)	n	x	x	n	n	n
Cc1cc(NC(=O)CSc2nc(C(C)C)nc3ccccc23)no1	n	n	n	n	n	n
SMILES	CYP2C19 act	Mac1 fbg inh	Mac1 fbg enh	CYP2C9 inh	CYP2C19 inhib	CYP2C9 activ
Cn1c(C(C#N)C(=O)c2ccco2)nc2ccccc21 (stereo not drawn)	n	n	n	51	n	n
CCOC(=O)N1CCN(S(=O)(=O)c2cc(OCC(=O)NC3CCCCC3)c(C)cc2Cl)CC1	n	n	n	62.0	53.7	n
COc1ccc(CNn2c(C)nc3ccccc3c2=O)cc1	n	x	x	n	96	n
O=C(COc1ccc(S(=O)(=O)N2CCCC2)cc1Cl)N1CCN(c2ccccc2)CC1	n	n	n	85	88	n
Nc1nc(SCC(=O)NCCC(c2ccccc2)c2ccccc2)n[nH]1	n	n	n	71	96	n
CC(=O)Nc1ccc(C(=O)OCc2ccc(Cl)cc2)cc1	n	n	n	75	63	n
CSCC[C@H](NC(=O)CC(C)(C)C)c1nc2ccccc2[nH]1	n	x	x	n	n	n
COc1ccc(Cn2nnnc2C(CC(C)C)N2CCN(c3ccccc3)CC2)cc1 (stereo not drawn)	n	n	n	65	74	n
CCOc1ccc(S(=O)(=O)Nc2ccc(F)cc2)c(C)c1C	n	n	n	99.6	100.1	n
O=C(CSc1nnc(-c2c[nH]c3ccccc23)o1)c1ccc(-c2ccccc2)cc1	x	n	n	x	x	x
C=CCN=C(NC#N)SCc1ccccc1Cl	n	n	n	n	89.4	n
C=CCn1c(Cc2cccs2)nnc1SCC(=O)c1ccc(F)cc1	n	n	n	56.1	93.0	n
O=S(=O)(Nc1cccnc1)c1cccs1	n	n	n	n	n	n
COc1ccc(C(=O)N2CCCCC2)cc1S(=O)(=O)Nc1ccccc1	n	x	x	n	n	n
COc1cccc2cc(-c3nnc(SCC(=O)NCc4ccccc4)n3C)oc12	n	n	n	n	n	n
CCOc1cccc(/C(O)=C2/C(=O)C(=O)N(Cc3cccnc3)C2c2ccco2)c1 (stereo not drawn)	n	x	x	65	n	n
Cc1cc(NC(=O)CCC(=O)N(Cc2cccs2)C(C(=O)NC2CCCC2)c2ccncc2)no1 (stereo not drawn)	n	n	n	84	69	n
CCc1cc2cc(C(=O)N3CCN(c4ccccc4)CC3)sc2s1	n	n	n	63	n	n
CCOc1ccc(-n2ccnc2SCC(=O)NCc2ccc3c(c2)OCO3)cc1	n	n	n	64.2	81.4	n
O=C(OCn1nnc2ccccc2c1=O)c1ccc(S(=O)(=O)N2CCOCC2)cc1	n	n	n	n	n	n
CN(CC(=O)NCc1ccncc1)S(=O)(=O)c1ccc(F)cc1	n	n	n	82.3	90.8	n
COc1ccccc1OCc1nc2ccccc2[nH]1	n	x	x	n	73.7	n
O=C(O)CC(Cc1ccc(Br)cc1)C(=O)O (stereo not drawn)	n	n	n	n	n	n
COc1ccccc1-c1nc(-c2ccncc2)no1	n	n	n	n	88.8	n
CO/N=C/NC(=O)c1cn(-c2ccc(F)cc2)c(=O)c2ccccc12	n	n	n	n	n	n
CCOC(=O)C(Cc1ccccc1)C(=O)Nc1nccs1 (stereo not drawn)	n	n	n	n	n	n
CCCCCCNS(=O)(=O)c1nc2nc(C)cc(C)n2n1	n	n	n	n	n	n
CN(C)CCNc1oc(COc2ccc(-c3ccccc3)cc2)nc1C#N	n	n	n	n	n	n
